{"source": "the antibiotic and cytotoxicity screens of Wong et al. (2023)", "note": "The campaign covered roughly 39,000 compounds. About 1,500 (3.8%) were called active. Only a selection was taken, and actives are over-represented in it overall.", "data": [{"system": "HSkMC (human skeletal muscle cells)", "test": "cytotoxicity call (relative viability < 0.9)", "settings": "10 µM", "values": [{"smiles": "CC(=O)O[C@H]1CC(C)(C)C[C@H]2[C@]13CO[C@@]21CC[C@@H]2[C@@]4(C)CC[C@H](O[C@@H]5O[C@H](C(=O)O)[C@@H](O)[C@H](O[C@@H]6O[C@H](CO)[C@H](O)[C@H](O)[C@H]6O[C@@H]6O[C@@H](C)[C@H](O)[C@@H](O)[C@H]6O)[C@H]5O[C@@H]5O[C@H](CO)[C@@H](O)[C@H](O)[C@H]5O)C(C)(C)[C@@H]4CC[C@@]2(C)[C@]1(C)C[C@H]3O", "cytotoxicity call": "inactive"}, {"smiles": "C[C@@H]1CN([C@@H](C)CO)C(=O)c2cc(NS(C)(=O)=O)ccc2O[C@H]1CN(C)Cc1ccc(C(=O)Nc2ccccc2N)cc1", "cytotoxicity call": "inactive"}, {"smiles": "C[C@@H]1CC[C@@]2(OC1)O[C@H]1C[C@H]3[C@H]4C[C@@H](O)[C@H]5C[C@@H](O[C@@H]6O[C@H](CO)[C@H](O[C@@H]7O[C@H](CO)[C@@H](O)[C@H](O[C@@H]8OC[C@@H](O)[C@H](O)[C@H]8O)[C@H]7O[C@@H]7O[C@H](CO)[C@@H](O)[C@H](O)[C@H]7O)[C@H](O)[C@H]6O)[C@H](O)C[C@]5(C)[C@@H]4CC[C@]3(C)[C@H]1[C@@H]2C", "cytotoxicity call": "inactive"}, {"smiles": "O=C1N(Cc2ccccc2)Cc2ccccc2C[C@]12N=C(c1ccc(OCCCO)cc1)O[C@@H]2c1ccccc1", "cytotoxicity call": "inactive"}, {"smiles": "O=S(=O)(c1c[nH]c2ncccc12)N1CC(S(=O)(=O)N2CCOCC2)C1", "cytotoxicity call": "inactive"}, {"smiles": "C[C@@H]1CCCCO[C@@H](CN(C)Cc2ccc(Cl)c(Cl)c2)[C@@H](C)CN([C@@H](C)CO)C(=O)c2cc(NC(=O)CCC(F)(F)F)ccc2O1", "cytotoxicity call": "inactive"}, {"smiles": "O=C1CN(S(=O)(=O)Cc2ccccc2)C[C@H]2[C@H](c3ccc(C#Cc4ccc(F)cc4)cc3)[C@@H](CO)N12", "cytotoxicity call": "active"}, {"smiles": "COc1ccc2c3c([nH]c2c1)[C@H](CO)N(CC1CCCC1)C[C@]13CCN(CC1)C(=O)Nc1cccc(c1)F", "cytotoxicity call": "inactive"}, {"smiles": "Cc1c(/C=N/c2ccc(C(C)C)cc2)sc2ccccc12", "cytotoxicity call": "inactive"}, {"smiles": "COc1ccc(NC(=O)Nc2ccc3c(c2)C(=O)N([C@@H](C)CO)C[C@@H](C)[C@@H](CN(C)C(=O)NC2CCCCC2)OCCCC[C@@H](C)O3)cc1", "cytotoxicity call": "active"}, {"smiles": "CCOc1cc(C(C)(C)C)ccc1C1=N[C@@](C)(c2ccc(Cl)cc2)[C@@](C)(c2ccc(Cl)cc2)N1C(=O)N1CCN(CCCS(C)(=O)=O)CC1", "cytotoxicity call": "active"}, {"smiles": "C[C@@H]1CN([C@@H](C)CO)C(=O)Cc2cc(NC(=O)Cn3cnnn3)ccc2O[C@@H]1CN(C)Cc1ccc(C(F)(F)F)cc1", "cytotoxicity call": "inactive"}, {"smiles": "C[C@H]1CN([C@@H](C)CO)C(=O)c2cccc(NC(=O)Nc3ccc(C(F)(F)F)cc3)c2O[C@@H]1CN(C)CC1CCCCC1", "cytotoxicity call": "active"}, {"smiles": "Cc1noc(C)c1NC(=O)Nc1ccc2c(c1)CC(=O)N([C@@H](C)CO)C[C@@H](C)[C@H](CN(C)Cc1ccc(C(=O)Nc3ccccc3N)cc1)O2", "cytotoxicity call": "inactive"}, {"smiles": "C[C@@H]1CN([C@@H](C)CO)C(=O)c2cc(NC(=O)Cc3cn(C)c4ccccc34)ccc2O[C@H]1CN(C)Cc1ccc(-c2ccccc2)cc1", "cytotoxicity call": "inactive"}, {"smiles": "COc1ccc(-c2cnc3c(c2)C(=O)N([C@H](C)CO)C[C@H](C)[C@H](CN(C)S(=O)(=O)c2cccs2)O3)cc1", "cytotoxicity call": "inactive"}, {"smiles": "Cc1noc(C)c1NC(=O)N(C)C[C@H]1Oc2ccc(NS(=O)(=O)c3cccs3)cc2CC(=O)N([C@@H](C)CO)C[C@H]1C", "cytotoxicity call": "inactive"}, {"smiles": "O=C(N[C@@H](c1cccnc1)c1ccc2c(c1)OCO2)C1CCN(CCOc2ccc(Cl)cc2Cl)CC1", "cytotoxicity call": "inactive"}, {"smiles": "C[C@@H]1CCCCO[C@@H](CN(C)S(=O)(=O)c2ccccc2)[C@@H](C)CN([C@@H](C)CO)C(=O)c2cc(NC(=O)C3CCCCC3)ccc2O1", "cytotoxicity call": "inactive"}, {"smiles": "C[C@@H]1CCCCO[C@H](CN(C)C(=O)NC2CCCCC2)[C@H](C)CN([C@H](C)CO)C(=O)c2cc(NC(=O)NC3CCCCC3)ccc2O1", "cytotoxicity call": "inactive"}, {"smiles": "COC(=O)C1=C(C)NC(C)=C(C(=O)OCCN(C)Cc2ccccc2)C1c1cccc([N+](=O)[O-])c1.Cl", "note": "(stereo not drawn)", "cytotoxicity call": "inactive"}, {"smiles": "C[C@@H]1CN([C@@H](C)CO)C(=O)Cc2cc(NC(=O)CCCCCC(=O)Nc3ccccc3N)ccc2O[C@@H]1CN(C)Cc1ccc(Oc2ccccc2)cc1", "cytotoxicity call": "inactive"}, {"smiles": "COc1ccc(NC(=O)Nc2ccc3c(c2)C(=O)N([C@@H](C)CO)C[C@H](C)[C@@H](CN(C)CC2CCCCC2)O3)cc1", "cytotoxicity call": "inactive"}, {"smiles": "C[C@@H]1CCCCO[C@H](CN(C)C(=O)Cc2ccccc2)[C@H](C)CN([C@@H](C)CO)C(=O)c2cc(NS(=O)(=O)c3cccs3)ccc2O1", "cytotoxicity call": "inactive"}, {"smiles": "Cc1noc(C)c1NC(=O)Nc1ccc2c(c1)C(=O)N(C)[C@H]1CC[C@H](CC(=O)Nc3ccc4c(c3)CCCC4)O[C@@H]1CO2", "cytotoxicity call": "active"}, {"smiles": "Nc1ncnc2c1ncn2[C@@H]1O[C@H](COP(=O)(O)O)[C@@H](O)[C@H]1O", "cytotoxicity call": "inactive"}, {"smiles": "C=CCN1C(=O)[C@]2(O[C@H](CCO)[C@@H]([Si](C)(C)c3ccc(OC)cc3)[C@@H]2C)c2cc(N3C(=O)c4cccc5cccc3c45)ccc21", "cytotoxicity call": "active"}, {"smiles": "COc1ccccc1C#Cc1ccc2c(c1)O[C@@H](CN(C)C(C)=O)[C@@H](C)CN([C@H](C)CO)S2(=O)=O", "cytotoxicity call": "inactive"}, {"smiles": "C[C@@H]1CCCCO[C@@H](CN(C)C(=O)c2ccccc2)[C@@H](C)CN([C@H](C)CO)C(=O)c2cc(NC(=O)Cc3ccccc3)ccc2O1", "cytotoxicity call": "inactive"}, {"smiles": "COc1cc(OC)cc(C(=O)Nc2nc(-c3ccc4c(c3)CCN4C(=O)CN3CCOCC3)cs2)c1", "cytotoxicity call": "inactive"}, {"smiles": "CN1CCN(C(=O)C[C@@H]2CC[C@@H]3[C@H](COC[C@H](O)CN3C(=O)C3CCCC3)O2)CC1", "cytotoxicity call": "inactive"}, {"smiles": "C[C@H]1CN([C@@H](C)CO)C(=O)Cc2cc(NC(=O)Cc3cn(C)c4ccccc34)ccc2O[C@@H]1CN(C)Cc1ccc(Oc2ccccc2)cc1", "cytotoxicity call": "inactive"}, {"smiles": "CC(/C=C/C(=O)NO)=C\\c1ccccc1OC[C@@H]1[C@H]2C[C@H]3c4[nH]c5ccccc5c4CCN3C[C@@H]2CC[C@@H]1O", "cytotoxicity call": "inactive"}, {"smiles": "C[C@@H]1CN([C@H](C)CO)C(=O)c2cc(NC(=O)Nc3cccc4ccccc34)ccc2O[C@H]1CN(C)CC1CCCCC1", "cytotoxicity call": "inactive"}, {"smiles": "CO[C@H]1CN(C)C(=O)c2cc(NS(=O)(=O)CC(F)(F)F)ccc2OC[C@@H](C)N(Cc2ccccn2)C[C@H]1C", "cytotoxicity call": "inactive"}, {"smiles": "COc1ccc(S(=O)(=O)Nc2ccc3c(c2)CC(=O)N([C@H](C)CO)C[C@@H](C)[C@H](CN(C)Cc2ccc(-c4ccccc4)cc2)O3)cc1", "cytotoxicity call": "active"}, {"smiles": "C[C@@H]1CN([C@H](C)CO)C(=O)Cc2cc(NS(=O)(=O)c3ccc(Cl)cc3)ccc2O[C@H]1CN(C)Cc1ccc(C(=O)Nc2ccccc2N)cc1", "cytotoxicity call": "inactive"}, {"smiles": "C[C@H](CO)N1C[C@H](C)[C@H](CN(C)Cc2ccc(Cl)c(Cl)c2)Oc2ccc(NC(=O)Nc3ccc(F)cc3)cc2C1=O", "cytotoxicity call": "active"}, {"smiles": "C[C@@H]1CN([C@H](C)CO)C(=O)c2cc(NC(=O)Nc3ccccc3)ccc2O[C@H]1CN(C)C(=O)Nc1cccc2ccccc12", "cytotoxicity call": "inactive"}, {"smiles": "C[C@@H]1CCCCO[C@@H](CN(C)Cc2ccc(Cl)c(Cl)c2)[C@H](C)CN([C@@H](C)CO)C(=O)c2cc(NC(=O)Cc3ccccc3)ccc2O1", "cytotoxicity call": "inactive"}, {"smiles": "COc1cc(C(=O)O)ccc1NC(=O)[C@@H]1N[C@@H](CC(C)(C)C)[C@](C#N)(c2ccc(Cl)cc2F)[C@H]1c1cccc(Cl)c1F", "cytotoxicity call": "active"}, {"smiles": "COc1ccc(NC(=O)Nc2ccc3c(c2)C(=O)N([C@H](C)CO)C[C@H](C)[C@H](CN(C)S(=O)(=O)c2cn(C)cn2)O3)cc1", "cytotoxicity call": "inactive"}, {"smiles": "Cc1ccc2cccc(OCCOc3ccccc3C(C)C)c2n1", "cytotoxicity call": "inactive"}, {"smiles": "O=C(c1ccccc1Cl)c1cccnc1-c1nnn(Cc2cc(C(F)(F)F)cc(C(F)(F)F)c2)c1-c1ccncc1", "cytotoxicity call": "active"}, {"smiles": "C=CCC[C@H](Cc1ccc(F)cc1)C(=O)OC[C@H](Cc1c[nH]c2ccccc12)NC(=O)[C@@H](CC=C)CC(=O)N[C@H](CO)Cc1ccccc1", "cytotoxicity call": "active"}, {"smiles": "Cc1noc(C)c1NC(=O)Nc1ccc2c(c1)C(=O)N([C@H](C)CO)C[C@@H](C)[C@@H](CN(C)Cc1ccc3c(c1)OCO3)OCCCC[C@@H](C)O2", "cytotoxicity call": "inactive"}, {"smiles": "CNC[C@H]1OCCCC[C@@H](C)Oc2ccc(NC(=O)c3ccncc3)cc2C(=O)N([C@@H](C)CO)C[C@H]1C", "cytotoxicity call": "inactive"}, {"smiles": "CO[C@H]1/C=C\\C=C(/C)C(=O)NC2=CC(=O)C=C(C2=O)[C@H](OC)[C@@H](C)C[C@H](OC)[C@H](O)[C@@H](C)/C=C(\\C)[C@@H]1OC(N)=O", "cytotoxicity call": "inactive"}, {"smiles": "C[C@H]1CN([C@@H](C)CO)C(=O)c2cc(C#Cc3ccccn3)cnc2O[C@H]1CN(C)C(=O)CCN1CCCCC1", "cytotoxicity call": "inactive"}, {"smiles": "C[C@H]1CN([C@@H](C)CO)C(=O)Cc2cc(NS(C)(=O)=O)ccc2O[C@@H]1CN(C)Cc1ccc(C(=O)O)cc1", "cytotoxicity call": "inactive"}, {"smiles": "Cc1ccc(S(=O)(=O)N(C)C[C@@H]2Oc3ccc(NC(=O)c4ccncc4)cc3C(=O)N([C@H](C)CO)C[C@H]2C)cc1", "cytotoxicity call": "inactive"}, {"smiles": "C[C@@H]1CCCCO[C@@H](CN(C)C(=O)Nc2ccc(C(F)(F)F)cc2)[C@H](C)CN([C@H](C)CO)C(=O)c2cc(NS(=O)(=O)c3ccc(Cl)cc3)ccc2O1", "cytotoxicity call": "active"}, {"smiles": "Cc1noc(C)c1S(=O)(=O)Nc1ccc2c(c1)CC(=O)N([C@@H](C)CO)C[C@@H](C)[C@@H](CN(C)Cc1ccc(-c3ccccc3)cc1)O2", "cytotoxicity call": "inactive"}, {"smiles": "CCCNc1ncnc(N)c1[N+](=O)[O-]", "cytotoxicity call": "inactive"}, {"smiles": "COc1ccc2c3c(n(c2c1)C)[C@H](CO)N(CC1CCOCC1)C[C@]13CCN(CC1)C(=O)c1cnccn1", "cytotoxicity call": "inactive"}, {"smiles": "C[C@H](CO)N1C[C@H](C)[C@H](CN(C)Cc2ccc(Oc3ccccc3)cc2)Oc2ccc(NC(=O)Cc3cn(C)c4ccccc34)cc2CC1=O", "cytotoxicity call": "inactive"}, {"smiles": "CO[C@@H]1CN(C)C(=O)c2cc(NS(=O)(=O)c3ccccc3)ccc2OC[C@@H](C)N(C(=O)NC(C)C)C[C@H]1C", "cytotoxicity call": "inactive"}, {"smiles": "C[C@@H]1CCCCO[C@H](CN(C)Cc2ccc(Cl)c(Cl)c2)[C@H](C)CN([C@@H](C)CO)C(=O)c2cc(NS(=O)(=O)c3ccc(F)cc3)ccc2O1", "cytotoxicity call": "active"}, {"smiles": "O=C1CN(S(=O)(=O)Cc2ccccc2)C[C@H]2[C@H](c3ccc(C#Cc4ccc(F)cc4)cc3)[C@H](CO)N12", "cytotoxicity call": "active"}, {"smiles": "C[C@H]1CCCCO[C@@H](CN(C)C(=O)Nc2ccc3c(c2)OCO3)[C@@H](C)CN([C@@H](C)CO)C(=O)c2cc(NS(=O)(=O)c3cccs3)ccc2O1", "cytotoxicity call": "inactive"}, {"smiles": "C[C@H]1CN=C(NS(=O)(=O)c2ccccc2)N1", "cytotoxicity call": "inactive"}, {"smiles": "C[C@H](CO)N1C[C@H](C)[C@H](CN(C)C(=O)c2cnccn2)Oc2cc(Br)ccc2S1(=O)=O", "cytotoxicity call": "inactive"}, {"smiles": "Cc1ccc(S(=O)(=O)N(C)C[C@@H]2OCCCC[C@@H](C)Oc3ccc(NC(=O)CCC(F)(F)F)cc3C(=O)N([C@@H](C)CO)C[C@H]2C)cc1", "cytotoxicity call": "inactive"}, {"smiles": "C[C@@H]1CN([C@@H](C)CO)S(=O)(=O)c2ccc(C#Cc3ccccc3F)cc2O[C@H]1CN(C)C(=O)c1ccc2c(c1)OCO2", "cytotoxicity call": "active"}, {"smiles": "COc1ccc(S(=O)(=O)Nc2cccc3c2O[C@@H](CN(C)S(=O)(=O)c2c(C)noc2C)[C@H](C)CN([C@H](C)CO)C3=O)cc1", "cytotoxicity call": "inactive"}, {"smiles": "C[C@@H]1CCCCO[C@H](CN(C)C(=O)c2ccccc2)[C@@H](C)CN([C@@H](C)CO)C(=O)c2cc(NS(=O)(=O)c3cccs3)ccc2O1", "cytotoxicity call": "inactive"}, {"smiles": "C[C@H]1CN([C@@H](C)CO)C(=O)c2cccc(NC(=O)Nc3ccc(C(F)(F)F)cc3)c2O[C@H]1CN(C)C(=O)NC1CCCCC1", "cytotoxicity call": "inactive"}]}]}
